Results reported in ChEMBL document CHEMBL4888484, “Replenishing the malaria drug discovery pipeline: Screening and hit evaluation of the MMV Hit Generation Library 1 (HGL1) against asexual blood stage Plasmodium falciparum ,using a nano luciferase reporter read-out” (2022).
The campaign covered roughly 150,000 compounds. About 540 (0.36%) showed an effect of 50% or more. The sample holds strong results, similar compounds and a random draw of the others, so the mix is not that of the screen.

Each compound was assayed on Plasmodium falciparum (assay: Primary screen in NF54 nanoGlo assay, in single point, at 2uM, 72h; a lower Z score goes with more inhibition). Settings: timepoint 72 hour.
Type: functional, Erythrocyte

Row | Compound | % Inhibition [%] | Z score
1 | CN1C(=O)[C@@H]2CCCCN2c2ccc(C(=O)N3CCN(C(=O)c4ccco4)CC3)cc21 | 1 | -0.14
2 | COc1ccc(C2CC(c3ccc(C)cc3)n3ncnc3N2C(=O)c2ccccc2)cc1 (centres undefined) | 32 | -3.62
3 | Cc1cc(C(=O)NCc2ccncc2)c(=O)n(C)c1C | -11 | 1.52
4 | O=C(COc1ccc(Br)cc1F)N[C@@H](C(=O)O)c1ccc(F)c(F)c1 | -17 | 2.1
5 | Cc1cc([C@@H]2CCCCN2CCn2cc(Cl)cn2)no1 | -11 | 1.54
6 | Cn1c(CN2CCN(c3ccnc4ccccc34)CC2)cc(=O)n(C)c1=O | 17 | -2.24
7 | O=C(Cc1ccc(N(Cc2cccc(F)c2)C(=O)c2cccc(F)c2)cc1)NCCN1CCCCC1 | 57 | -2.67
8 | CCOC(=O)N1CCCC[C@H](NC2CCN(c3ccc(F)c(F)c3)CC2)C1 | 4 | -0.83
9 | C[C@@]1(NC(=O)CCc2nc(C3CCCC3)no2)CC=CCC1 | -10 | 1.9
10 | CCc1cccc2c(C3=CCN(C(=O)Nc4cn[nH]c4)CC3)c[nH]c12 | -8 | 1.44
11 | Cc1c(C2=NO[C@H]3C(=O)N(c4ccc5ccccc5c4)C(=O)[C@@H]23)cnn1C | 50 | -5.99
12 | N#Cc1cccc(S(=O)(=O)N2CCCCCCC2)c1 | 4 | -0.83
13 | COc1ncnc(OC)c1CNc1cnn(C)c1 | 35 | -0.52
14 | Cc1ncc2ncccc2c1Br | -4 | 0.8
15 | COc1ccnc(CN2CCC[C@H](C(=O)c3cc(C)c(OC)c(C)c3)C2)c1OC | 8 | -1.25
16 | O=C(O)CCC(=O)NC1=NN2C(=NC(c3ccccc3)=C[C@H]2c2ccc(Cl)cc2)N1 | -39 | 4.56
17 | O=C1NC(=O)c2ccc3c4c(ccc1c24)C(=O)N(c1ccccc1)C3=O | 73 | -8.98
18 | COc1cc(CNCCN2CCOCC2)ccc1OCc1cccc(C)c1 | 42 | -5.6
19 | CC(C)(C)OC(=O)N1CCC1CN1CCCC(c2nnc(N)o2)C1 (centres undefined) | 32 | -3.65
20 | CN(C)c1noc(CN2CCc3c(F)cc(F)cc3C2)n1 | 10 | -0.88
21 | CCn1c(-c2cc(NC(=O)c3ccc4c(c3)OCO4)[nH]n2)cc2ccc(OC)cc21 | 52 | -0.45

Row | Compound | % Inhibition [%] | Z score
22 | CCC(C)NCC(O)Cn1c(-c2ccccc2)c(-c2ccccc2)c2cc(C)ccc21 (centres undefined) | 93 | -10.06
23 | CNS(=O)(=O)CC1CCCN1CC1CCC(C)O1 (centres undefined) | -5 | 0.75
24 | CCc1ccc(C2=C[C@@H](c3cccc(OC)c3)n3ncc(C(=O)Nc4ccc(C)cc4)c3N2)cc1 | 60 | -5.98
25 | COc1cccc(-c2nc(C)c(C(=O)Nc3cccc4[nH]ccc34)s2)c1 | -1 | 0.1
26 | COc1ccc(-c2csc(-c3nc(-c4cccc(Cl)c4)cs3)n2)cc1 | -13 | 1.47
27 | Cc1cccc2ncnc(N(C)C3CC[S+]([O-])CC3)c12 (centres undefined) | 3 | -0.52
28 | Cc1csc(NC(=O)c2cc(-c3ccccc3)on2)n1 | -6 | 1.01
29 | C[C@H](NC(=O)c1ccco1)c1cc2c(cc1Br)OCCCO2 | 60 | 0.9
30 | Cc1noc(C)c1S(=O)(=O)Nc1ccc2c(c1)OC1(CCCC1)O2 | 5 | -0.73
31 | CC1CC(Nc2ncnc3cc(Br)ccc23)CCN1C (centres undefined) | 97 | -8.72
32 | CC(C)CNC(=O)CS(=O)(=O)Cc1ccccc1 | -6 | 1.18
33 | Cn1nccc1/C=C1\CC2C3CCc4cc(O)ccc4C3CCC2(C)C1O (centres undefined) | 54 | -6.08
34 | Cc1nn(-c2nc3ccccc3s2)c(O)c1C(c1ccc(Cl)c(Cl)c1)c1c(C)nn(-c2nc3ccccc3s2)c1O | -10 | 0.88
35 | CC1CCN(C(=O)[C@H]2CCc3ncc(-c4ccc(F)cc4)n3C2)CC1 | -7 | 1.27
36 | CC[C@H](C)NC(=O)COc1ccc(Cl)cc1C(N)=O | -8 | 0.84
37 | CN1CCN(C[C@@]2(Cc3ccccc3)CCOC2)CC1 | -3 | 0.56
38 | Oc1cc(CC[C@H]2CCCCN2)cc(-c2cnc3ccccc3n2)c1 | 59 | -7.37
39 | O=C(COc1ccccc1Cl)Nc1ccc(C2(c3ccc(NC(=O)COc4ccccc4Cl)cc3)c3ccccc3-c3ccccc32)cc1 | 38 | -1.02
40 | Cc1cnc(C2CCOCC2)n1CC1CCN(C(=O)c2cccs2)CC1 | -4 | 0.55
41 | Cc1ccc(C)c(C(=O)Nc2cnc(-n3nc(C)cc3C)nc2)c1 | 5 | -0.75
42 | CN1C[C@]2(CCCN(Cc3ccc(OCC(=O)c4ccccc4)cc3)C2)CCC1=O | -5 | 0.67

Row | Compound | % Inhibition [%] | Z score
43 | CC(C)[C@H](NC(=O)c1cc(O)ccn1)C(=O)NC1CCCCC1 | -5 | 0.48
44 | c1ccc(-c2nc(NC3CCCC3)c3oc(-c4ccccc4)nc3n2)cc1 | -7 | 0.89
45 | COc1cc(CNCCCN2CCOCC2)ccc1OCc1ccc(Cl)cc1 | 50 | -4.4
46 | CC1=Nc2ccccc2C12CCN(C(=O)Nc1cncc(F)c1)CC2 | 11 | -1.44
47 | CN(CC(F)(F)F)C(=O)CN1C(=O)c2ccccc2C(C)(C)C1=O | 2 | -0.16
48 | COc1ccc(C(=O)N[C@H]2CCOC3(CCOCC3)C2)c(C)c1 | 0 | 0.06
49 | c1ccc(CC2(c3nc(-c4cnccn4)no3)CCC2)cc1 | 13 | -2.33
50 | COc1ccc(CN2C[C@H]3CC[C@@H](C2)N(CC=C(C)C)C3)cc1CN(C)C | -17 | 1.87
51 | Cc1cn2nc(C(=O)NCCc3ccccc3)cc2c(=O)[nH]1 | 3 | -0.45
52 | COc1ccccc1CNc1nc2[nH]c3c(c(=O)n2n1)CCCC3 | 8 | -0.7
53 | COc1cc(C(=O)Nc2ccc(Nc3ccc(C)nn3)cc2)cc(OC)c1OC | 13 | -2.29
54 | COc1cc2ncc3c(-c4ccccc4)n[nH]c3c2cc1OC | 9 | -0.99
55 | CC1(C)C2CCC1(C)C(OC(=O)CN1CCCCCC1)C2 (centres undefined) | 0 | -0.02
56 | CCOC(=O)C1CCCN(C2CCN(C(=O)CCC3(Cc4ccc(C)cc4)CCC(=O)N3)CC2)C1 (centres undefined) | -5 | 0.68
57 | COc1ccccc1N(Cc1ccccc1)C1=NC(=[N+](Cc2ccccc2)c2ccccc2OC)c2ccccc21 | 73 | -6.15
58 | Cc1ccc(S(=O)(=O)c2cn(CC(=O)Nc3ccc(C)c(C)c3)c3nc(C)ccc3c2=O)cc1 | -12 | 1.24
59 | CCOC1(c2nc(Cc3conc3C)no2)CCCC1 | 6 | -0.78
60 | O[C@@H](CNCCCn1ccnc1)COc1ccc(Cl)cc1Cl | 26 | -2.66
61 | Cc1nn(-c2nc3ccccc3[nH]2)c(O)c1CCC(C)C | 95 | -12.21
62 | Cc1ccc(S(=O)(=O)c2c(NC(=O)c3ccco3)n(C3CCCCC3)c3nc4ccccc4nc23)cc1 | -11 | 1.85
63 | CCC[C@H](NC1CCN(C(=O)OC)CC1)C1CC1 | 7 | -0.96

Row | Compound | % Inhibition [%] | Z score
64 | CCOc1ccc(Cl)cc1-c1cc(C)n[nH]c1=O | -8 | 1.52
65 | COc1ccc([C@@H]2C=C(c3ccc(Cl)cc3)N=C3NC(N4C(=O)c5ccccc5C4=O)=NN32)cc1 | -6 | 0.61
66 | CC(C)N(CC1CCC1)C(=O)NC1CCC(Oc2cnccn2)CC1 (centres undefined) | 29 | -3.26
67 | O=C(CN1CCCN(c2ccc(C(F)(F)F)cn2)CC1)Nc1ccccc1 | 0 | 0.05
68 | O=C(NCCN1CCC[C@H](CO)C1)c1cccc(-c2ccc3occc3c2)c1 | -3 | 0.37
69 | O[C@H]1CCN(Cc2cccc(OCCCCN3CCOCC3)c2)C[C@@H]1O | 4 | -0.63
70 | O=C(c1n[nH]c2c1CCc1ccccc1-2)N1CCCCCC1 | -15 | 1.3
71 | CCC1(N2CCOCC2)CCN(c2ncc(C(F)(F)F)s2)CC1 | 12 | -1.55
72 | Cn1ccnc1CN(Cc1cccnc1)C1CCCCCC1 | 2 | -0.44
73 | CCCCNC(=O)c1ccc(CN2C(=O)CCn3nccc32)cc1 | 18 | -2.08
74 | CCOC[C@H]1CCN(C(=O)C2(O)CN(C(=O)OC(C)(C)C)C2)C1 | -4 | 0.81
75 | COC[C@@H]1[C@H](C(=O)Nc2cc(OC)ccc2OC)CCC(=O)N1C | -12 | 1.42
76 | COc1cc(-c2cc(-c3cccnc3)c3c(ccc4ccccc43)n2)cc(Cl)c1O | 18 | -2.48
77 | COc1ccc(-c2cc(OC(F)(F)F)ccc2O)nn1 | -8 | 1.53
78 | Cc1ccc(C)c(Cn2c(C(=O)Nc3ccccc3)cc3cc(NC(=O)c4ccco4)ccc32)c1 | 2 | -0.19
79 | Cc1cc(C(=O)N2CCC[C@H](C(=O)c3ccc4c5c(cccc35)CC4)C2)nc(N)n1 | -4 | 0.45
80 | CN(C)c1nc(N[C@H]2CCS(=O)(=O)C2)ncc1F | -3 | 0.33
81 | CCc1c(C)nc(C)nc1N1CC[C@H](NC(=O)c2cc(C)on2)[C@@H](O)C1 | 8 | -1.41
82 | CC1(C)COc2ccc(C(=O)N3CC[C@H](O)C3(C)C)cc21 | 19 | -2.22
